TDP1 cell CPT – DT40-hTDP1 cell growth loss with CPT; chicken DT40 Tdp1-/-;hTDP1 cells + 20 nM CPT, ATP luminescence, 48 h; Potency, µM (series often up to 46.2 µM), most hits filed as inhibitors; hit rate 12% among 420,000; AID 686979; further: nearly all actives have a fitted effect of over 55% in size
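Chicken DT40 Tdp1-/- cells complemented with human TDP1, 400 cells/well, exposed to compounds plus 20 nM camptothecin for at least 48 h at 37 C; viability read as ATP content by CellTiter-Glo luminescence.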
DT40 TDP1 no CPT – qHTS for Inhibitors of human tyrosyl-DNA phosphodiesterase 1 (TDP1): qHTS in cells in absence of CPT | Potency, µM (series often up to 46.2 µM), usual class: inhibitors | DT40 Tdp1-/- hTDP1 cells, no CPT, ATP luminescence, 48 h | hit rate 15% among 420,000; further: nearly all actives have a fitted effect of over 55% in size
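Chicken DT40 Tdp1-/- cells stably complemented with human TDP1 were seeded at 400 cells/well with DMSO in place of 20 nM camptothecin. After compound pinning, cells grew at least 48 hr at 37 °C; viability read by CellTiter-Glo luminescence.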
RORgamma inh – ROR gamma (mouse) transcription inhibition; hit rate 5.4% among 310,000; AID 2551; Drosophila S2 Gal4-RORgamma UAS-luciferase reporter, 20 h; Potency, µM (top dose mostly 53.6 µM), usual class: inhibitors; further: nearly all actives have a fitted effect of over 60% in size
Target sequence (P51450 whole entry, looked up, the tested form may be a part): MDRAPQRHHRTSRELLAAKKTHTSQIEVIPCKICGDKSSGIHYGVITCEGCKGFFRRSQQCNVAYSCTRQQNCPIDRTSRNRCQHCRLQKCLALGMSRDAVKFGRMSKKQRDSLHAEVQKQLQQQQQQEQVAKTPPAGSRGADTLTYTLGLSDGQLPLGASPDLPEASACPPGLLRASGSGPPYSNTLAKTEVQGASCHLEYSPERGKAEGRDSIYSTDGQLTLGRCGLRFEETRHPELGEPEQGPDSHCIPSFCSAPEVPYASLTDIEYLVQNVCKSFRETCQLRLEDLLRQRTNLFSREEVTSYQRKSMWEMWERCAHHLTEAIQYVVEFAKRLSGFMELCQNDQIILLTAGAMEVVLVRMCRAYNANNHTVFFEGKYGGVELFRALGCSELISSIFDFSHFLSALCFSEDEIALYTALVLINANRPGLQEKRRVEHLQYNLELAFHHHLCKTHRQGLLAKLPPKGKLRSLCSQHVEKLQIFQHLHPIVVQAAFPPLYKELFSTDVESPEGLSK
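Compounds are pin-transferred onto Drosophila Schneider cells expressing a copper-inducible Gal4–ROR gamma transactivation domain fusion. After 1 hr, copper sulfate is added to 700 uM final; luciferase is read 20 hr later.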
IL-1B inflam inh – inflammasome signaling inhibition, IL-1 beta readout. THP-1 LPS/ATP IL-1B secretion, AlphaLISA, 16 h; active compounds read low. activity change, % at 57.5 µM. hit rate 4.7% among 360,000; in the data active means activity change below about -50%; inconclusive means mostly about -30% to -49%
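Secreted IL-1B measured by AlphaLISA bead assay after 16 h compound exposure of THP-1 cells; compounds (final up to 57.5 uM) added 1 h before LPS (250 ng/mL) and ATP (1.25 mM) stimulation; lower signal means less secretion.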
Gal4-VP16 FLuc – Gal4-VP16 reporter inhibition counter-screen. Drosophila S2 Gal4-VP16 UAS-luciferase, luminescence, 20 h. Potency, µM (doses to about 53.6 µM), most hits filed as inhibitors. hit rate 3.5% among 310,000. AID 2546;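 further: Gal4-VP16 expression switched on by copper sulfate through the metallothionein promoter; nearly all actives have a fitted effect of over 50% in size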
ELG1 repair inh – inhibitors of ELG1-dependent DNA repair in HEK293T cells. AID 504467. HEK293T ELG1-luciferase reporter, luminescence, 16 h; DNA damage induced by 5-fluorouridine. Potency, µM (doses to about 46.1 µM), hits mostly inhibitors. hit rate 2.3% among 330,000; further: nearly all actives have a fitted effect of over 55% in size
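Reporter activity after DNA damage by 5-fluorouridine is monitored. Compound-treated cells incubate 16 hr at 37 °C, then ONE-Glo is added for 30 min before luminescence reading.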
Of the large screens only hits and unclear results are named; the others gave an inactive call. Rows were chosen to be rich in hits. Some 21% of all compounds tested hit in one or more screens of this group. Unless noted, the call rests on the fitted dose curve; in most records, active means well fitted curve in the direction sought with a large enough effect; inconclusive means small, poorly fitted or top-dose-only effect, or another doubt; inactive means no such curve, though single readings can be large; an effect the other way counts as inactive or inconclusive.

CC(C)(C)OC(=O)[C@H](Cc1ccccc1)NC(=O)c1nc[nH]c1C(=O)NC1CCN(C(=O)OC(C)(C)C)CC1	TDP1 cell CPT 23.1µM, DT40 TDP1 no CPT 16.4µM, RORgamma inh 5.01µM, Gal4-VP16 FLuc 7.08µM
O=C(N/N=C/c1cc(Br)ccc1O)c1ccncc1	TDP1 cell CPT 4.6µM, DT40 TDP1 no CPT 1.6µM, RORgamma inh 6.3µM, Gal4-VP16 FLuc inconclusive, ELG1 repair inh inconclusive
CC(C)N=C1NN=C(c2cccs2)CS1	RORgamma inh 13µM, ELG1 repair inh inconclusive
C[C@@]12C=CC(=O)C=C1CCC1C3CC(O)[C@@](O)(C(=O)CO)[C@]3(C)CC(O)[C@]12F (stereo not given in full)	none (no result: TDP1 cell CPT, DT40 TDP1 no CPT, IL-1B inflam inh, ELG1 repair inh)
CO[C@H]1CN(C)C(=O)c2ccc(NC(=O)C3CCC3)cc2OC[C@H](C)N(CC2CCCCC2)C[C@@H]1C	TDP1 cell CPT inconclusive, DT40 TDP1 no CPT 21µM (no result: RORgamma inh, Gal4-VP16 FLuc, ELG1 repair inh)
O=C(CCCn1c(=O)c2sccc2n(Cc2cccc(Cl)c2)c1=O)NCc1ccc2c(c1)OCO2	TDP1 cell CPT inconclusive (no result: RORgamma inh, IL-1B inflam inh, Gal4-VP16 FLuc, ELG1 repair inh)
O=C1C=C(Nc2ccc(Cl)cc2)CC(c2ccccc2)C1 (stereo not given)	TDP1 cell CPT 21µM, DT40 TDP1 no CPT 12µM, RORgamma inh inconclusive, ELG1 repair inh inconclusive
COc1ccc(CCNC(=O)c2sc3nc4n(c(=O)c3c2C)CCC4)cc1	DT40 TDP1 no CPT inconclusive, ELG1 repair inh inconclusive (no result: RORgamma inh, Gal4-VP16 FLuc)
COc1ccc(C(=O)OC(C)C(=O)Nc2cc(C(F)(F)F)ccc2Cl)c(OC)c1OC (stereo not given)	TDP1 cell CPT 5.8µM, DT40 TDP1 no CPT 16µM, Gal4-VP16 FLuc inconclusive, ELG1 repair inh 21µM
Cc1cccc(N(Cc2ccccc2)C(=O)c2cccc(S(=O)(=O)N3CC(C)OC(C)C3)c2)c1 (stereo not given)	TDP1 cell CPT 11.6µM, DT40 TDP1 no CPT 10.3µM, ELG1 repair inh inconclusive (no result: RORgamma inh, Gal4-VP16 FLuc)
CC(C)(C)N=C1NN=C(c2cc3ccccc3o2)CS1	TDP1 cell CPT inconclusive, DT40 TDP1 no CPT 23µM, RORgamma inh 6.3µM, Gal4-VP16 FLuc inconclusive, ELG1 repair inh inconclusive
O=C(C[C@H]1C(=O)N(CCc2ccccc2)C[C@@H]1Cc1ccccc1)Nc1ccccc1	TDP1 cell CPT 16µM, DT40 TDP1 no CPT 16µM
COc1ccc(CC(=S)NCCc2ccccc2)cc1	DT40 TDP1 no CPT inconclusive
COc1cc(/C=C2\C(=O)N(c3ccccc3)N=C2C)ccc1Oc1ccc([N+](=O)[O-])cc1[N+](=O)[O-]	TDP1 cell CPT 16µM, DT40 TDP1 no CPT 18µM, IL-1B inflam inh inconclusive, ELG1 repair inh inconclusive
ClC(Cl)(c1nnnn1-c1ccccc1)c1nnnn1-c1ccccc1	TDP1 cell CPT 1.3µM, DT40 TDP1 no CPT 2.6µM, RORgamma inh 10µM, IL-1B inflam inh -120, Gal4-VP16 FLuc 5µM
C=CCN(c1ccc(F)cc1)S(=O)(=O)c1cc(C(=O)NC2CC2)ccc1Cl	TDP1 cell CPT 21µM, DT40 TDP1 no CPT 21µM (no result: RORgamma inh, Gal4-VP16 FLuc, ELG1 repair inh)
COc1cc(-c2c(CCO)sc3ccccc23)cc(OC)c1OC	TDP1 cell CPT 6.5µM, DT40 TDP1 no CPT 6.5µM (no result: RORgamma inh, Gal4-VP16 FLuc, ELG1 repair inh)
Nc1sc(-c2ccccc2)cc1C(=O)NCCc1ccc(Cl)cc1	TDP1 cell CPT 23.1µM, DT40 TDP1 no CPT 16.4µM (no result: RORgamma inh, Gal4-VP16 FLuc, ELG1 repair inh)
CC(C)CCNC(=O)c1ccc2c(c1)NC(=O)C(CS(=O)(=O)Cc1cccc(Br)c1)N2 (stereo not given)	DT40 TDP1 no CPT inconclusive (no result: RORgamma inh, IL-1B inflam inh, Gal4-VP16 FLuc, ELG1 repair inh)
C[C@@H](C(=O)N1CCN(Cc2ccc3c(c2)OCO3)CC1)n1nnc2ccccc2c1=O	TDP1 cell CPT inconclusive, DT40 TDP1 no CPT inconclusive
COc1ccc(S(=O)(=O)N2CCN(c3c(C)cccc3C)CC2)cc1OC	TDP1 cell CPT inconclusive, Gal4-VP16 FLuc inconclusive, ELG1 repair inh inconclusive
CCC/C=C(\CCC)C(NC(=O)c1ccccc1)c1ccccc1 (stereo not given)	RORgamma inh inconclusive (no result: TDP1 cell CPT, DT40 TDP1 no CPT, IL-1B inflam inh, ELG1 repair inh)
COc1ccccc1CNc1n[nH]c(NCc2ccccc2OC)n1	none
CC1Cc2cc(S(=O)(=O)NCc3ccc(Cl)cc3)ccc2N1C(=O)C1CCC1 (stereo not given)	TDP1 cell CPT 23µM, DT40 TDP1 no CPT 13µM (no result: RORgamma inh, IL-1B inflam inh, Gal4-VP16 FLuc, ELG1 repair inh)
Cc1sc2nc(SCCN(C)C)n(-c3ccccc3)c(=O)c2c1-c1ccc(F)cc1	TDP1 cell CPT 18µM, DT40 TDP1 no CPT 26µM
Clc1nc(CN2CCCCC2)nc2sc3c(c12)CCCC3	TDP1 cell CPT inconclusive, DT40 TDP1 no CPT 10µM, IL-1B inflam inh inconclusive

Source: PubChem (National Center for Advancing Translational Sciences (NCATS))
